A selection: hits, their analogues and other compounds. The true share with any hit is near 7.4%.
KinaseGlo FLuc: Counterscreen for Luciferase (Kinase-Glo TM) Inhibition. Luciferin 4-monooxygenase (Photuris pensylvanica), Q27757. Kinase-Glo luciferase, ATP luminescence, 8 min. Potency, µM (series often up to 38.3 µM), without a hit: at the top dose activity change, negative = inhibition, most hits filed as inhibitors. 200,000 tested, 0.28% active. AID 1379, 2008; also: % is scaled to controls: 0 for no effect and ±100 for the full control effect; nearly all actives have a fitted effect of over 60% in size
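Light output from Kinase-Glo luciferase with luciferin and 10 uM ATP in 50 mM imidazole pH 7.2, KCl, MgCl2, Tween 20, BSA; compound pin-delivered, 8-min ambient incubation, then luminescence read.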
SMN2 splice up: qHTS Assay for Enhancers of SMN2 Splice Variant Expression; HEK293 SMN2-luciferase splicing reporter, luminescence, 30-36 h; Potency, µM (highest dose often 46.1 µM), without a hit: at the top dose activity change, positive = activation, actives largely listed as activators; 210,000 tested, 2.8% active; AID 1458, 2008; also: % of control where 0% means no effect; nearly all actives have a fitted effect of over 55% in size
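HEK293 cells carry an SMN2 minigene-luciferase reporter in which exon 7 inclusion puts luciferase in frame. Cells were seeded at 2000 cells/well, attached for 10-12 hours, then exposed to compounds for 30-36 hours at 37C before ONE-Glo luminescence.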
NPC1 prom act: qHTS Assay for NPC1 Promoter Activators; Huh7 NPC1 promoter luciferase reporter, 24 h; Potency, µM (highest dose often 9.22 µM), without a hit: top-dose activation, most hits filed as activators; 320,000 tested, 2.4% active; also: % of control where 0% means no effect; nearly all actives have a fitted effect of over 60% in size
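Luciferase expression driven by the NPC1 promoter was measured in stably transfected Huh7 cells after a 24 h compound incubation, using a luciferase reagent and a luminescence read.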
ELG1 genotoxic: qHTS screen for small molecules that induce genotoxicity in human embryonic kidney (HEK293T) cells expressing luciferase-tagged ELG1; HEK293T ELG1-luciferase reporter, luminescence, 16 h; Potency, µM (titrated, usually from 46 µM), inactives show at the top dose activity change, positive = activation, most hits filed as activators; 330,000 tested, 1.3% active; AID 504466, 2011; also: % of control where 0% means no effect; nearly all actives have a fitted effect of over 60% in size
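Cells (2,000/well) expressing the ELG1-luciferase fusion are dosed by pin tool and kept 16 hr at 37 °C, 5% CO2. Signal comes from ONE-Glo luciferase reagent after 30 min at room temperature.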
Rab9 prom act: qHTS Assay for Rab9 Promoter Activators | Huh7 Rab9 promoter-luciferase reporter, luminescence, 24 h | AID 485297, 2010 | Potency, µM (highest dose often 9.22 µM), for inactives: at the highest dose activation, negative = inhibition, hits mostly activators | 320,000 tested, 2.8% active; also: % of control where 0% means no effect; nearly all actives have a fitted effect of over 60% in size
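Cell-based reporter: Huh7 stable for Rab9 promoter-driven luciferase, plated in reduced-serum medium with 10% FBS at 1500 cells/well, compound-treated 24 h at 37 °C, luminescence read after 10 min reagent.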
FLuc counter: qHTS profiling assay for firefly luciferase inhibitor/activator using purifed enzyme and Km concentrations of substrates (counterscreen for miR-21 project) | AID 588342, 2011 | Potency, µM (doses to about 57.5 µM), for the others: at the top dose activity change, negative = inhibition, actives largely listed as inhibitors | 360,000 tested, 6.9% active | purified FLuc, Km substrates, luminescence inhibition | Luciferin 4-monooxygenase (Photinus pyralis), P08659;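 also: plate controls were vehicle for no effect and reference inhibitor for full effect; nearly all actives have a fitted effect of over 55% in size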
Target sequence (P08659 whole entry, looked up): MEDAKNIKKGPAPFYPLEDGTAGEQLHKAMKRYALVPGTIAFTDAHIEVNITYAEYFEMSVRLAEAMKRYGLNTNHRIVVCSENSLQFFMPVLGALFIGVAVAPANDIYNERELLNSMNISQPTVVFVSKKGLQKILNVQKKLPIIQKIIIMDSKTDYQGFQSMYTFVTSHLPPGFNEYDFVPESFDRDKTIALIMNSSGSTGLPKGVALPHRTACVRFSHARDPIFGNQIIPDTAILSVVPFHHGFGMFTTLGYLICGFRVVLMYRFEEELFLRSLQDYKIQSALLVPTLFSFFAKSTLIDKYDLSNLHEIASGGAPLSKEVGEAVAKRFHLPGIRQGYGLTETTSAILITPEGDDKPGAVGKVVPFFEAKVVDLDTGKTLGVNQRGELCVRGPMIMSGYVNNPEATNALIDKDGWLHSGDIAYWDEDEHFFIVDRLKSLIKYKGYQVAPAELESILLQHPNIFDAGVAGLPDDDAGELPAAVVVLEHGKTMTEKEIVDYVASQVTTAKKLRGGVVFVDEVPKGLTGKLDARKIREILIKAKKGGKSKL
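Purified P. pyralis luciferase, 10 nM final, with Km-level 10 uM D-luciferin and 10 uM ATP in 50 mM Tris acetate pH 7.5, 10 mM Mg acetate, 0.01% Tween-20, 0.05% BSA; 6-point qHTS titration about 60 µM downward; luminescence read.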
Active calls of the source: *; ? = inconclusive; . = no result given; ! = repeats disagree; [ ] = dose if it differs, or a comment. Calls follow the shape of the dose curve; as a rule, active = well fitted curve in the direction sought with a large enough effect; inconclusive = small, poorly fitted or top-dose-only effect, or another doubt; inactive = no such curve, though single readings can be large; an effect the other way counts as inactive or inconclusive. Potency is read from the fitted curve at half-maximal effect.

SMILES | KinaseGlo FLuc | SMN2 splice up | NPC1 prom act | ELG1 genotoxic | Rab9 prom act | FLuc counter
CCOc1ccc2nc(N(Cc3cccnc3)C(=O)c3ccco3)sc2c1 | . | . | . | . | . | 17µM*
COc1ccc2nc(NC(=O)c3cc(C)oc3C)sc2c1 | 13µM* | 16µM* | ? | ? | 2.8µM* | 1.3µM*
Cc1ccc(C(=O)c2oc3ccccc3c2NC(=O)c2cc(=O)c3cc(C)ccc3o2)cc1 | . | 7% | . | . | . | -4%
CCOc1ccc(-c2nnc(-c3ccco3)o2)cc1OCC | -2% | -15% | 30% | ? | ? | ?
CCCS(=O)(=O)N1CC(=O)N(c2ccccc2F)C(C)(C(=O)NC2CCCCCC2)C1 (configuration not stated) | . | . | . | . | . | 4%
CCC(Oc1ccccc1)C(=O)Nc1cc(-c2ccccc2F)nn1-c1ccccc1 (configuration not stated) | . | . | . | . | . | -9%
COc1ccc(-c2cc3ccc(O)c(CN4CCOCC4)c3oc2=O)cc1OC | . | . | . | . | . | -2%
C=CCNC(=S)N/N=C/c1ccc(-c2cc(Cl)ccc2Cl)o1 | -2% | . | -2% | 12% | -2% | 2%
CCN(CC)c1ccc(NC(=O)C(C)C)cc1 | -5% | -13% | 11% | 11% | 13% | -15%
CCOC(=O)C1=C(C)N=C2c3ccccc3C(=O)C2C1c1ccc(Cl)cc1 (configuration not stated) | -3% | -4% | -4% | -5% | -6% | 0%
CCc1ccc(N2C(=O)CSC23C(=O)N(Cc2cccc(OC)c2)c2ccccc23)cc1 (configuration not stated) | . | . | . | . | . | -2%
c1ccc2nc(-c3ccncc3)ccc2c1 | -20% | 20% | ? | ? | ? | ?
CCCCOC(=O)Nc1ccc(C)c(Cl)c1 | -8% | ? | 3.5µM* | ? | 2.8µM* | 6.7µM*
C[C@H]1[C@H](O)[C@@H](C)C=CC=CC=CC=CC=CC=CC=C[C@H](O[C@@H]2O[C@@H](C)[C@H](O)[C@@H](N)[C@@H]2O)C[C@@H]2O[C@](O)(C[C@@H](O)C[C@@H](O)[C@@H](O)CC[C@@H](O)C[C@@H](O)CC(=O)O[C@H]1C)C[C@H](O)[C@H]2C(=O)O | -19%[7.66 µM] | -4%[9.22 µM] | . | . | . | .
CN(Cc1ccsc1)C(=O)CCc1nnc(CCCc2ccccc2)o1 | -3% | . | 19% | ? | 3.2µM* | 13µM*
O=C(N/N=C/c1cc([N+](=O)[O-])ccc1O)c1cccc2ccccc12 | . | . | -14% | 9% | 6% | -10%
O=C(/C=C/c1ccco1)Nc1cc(Cl)ccc1C(=O)O | -1% | 3% | 3% | 1% | -4% | 19µM*
CCCCc1nnc(NC(=O)C=C(C)C)s1 | 3% | 14% | 0% | -2% | 3% | -2%
C/C(CC(=O)Nc1ccc(Cl)c(C(F)(F)F)c1)=N\NC(=O)c1ccccc1O | -1% | 10%[1.84 µM] | 1% | -6% | -1% | 17µM*
CCOc1ccccc1NC1(c2ccccc2)C(=O)c2ccccc2C1=O | . | . | . | . | . | -9%
CCC(CC)c1nn2c(=O)cc(COc3ccc(NC(=O)c4ccccc4C)cc3)nc2s1 | . | 8% | . | . | . | -3%
O=C(CN1CCCCC1)Nc1scc2c1c(=O)oc1ccccc12 | . | . | ? | 15% | 2.8µM* | -9%
CC(Oc1ccc(Cl)cc1Cl)C(=O)Nc1cccc(O)c1 (configuration not stated) | 1% | -1% | 0% | 17% | -4% | 17µM*
Cc1ccc(Nc2nc(N)nc(CSc3nncn3C)n2)cc1 | -1% | 18µM* | 3.2µM* | ? | 2.8µM* | 13µM*
Cc1ccc(NC(=O)c2cc(CN3CCOCC3)on2)cc1Cl | . | . | . | . | . | -15%
SMILES | KinaseGlo FLuc | SMN2 splice up | NPC1 prom act | ELG1 genotoxic | Rab9 prom act | FLuc counter
Cc1ccc(C)c(CNC(=O)Nc2ccccc2)c1 | . | . | ? | ? | ? | 13µM*
O=C(CCc1nc2ccccc2s1)c1ccccc1 | -1% | 24% | 28% | 13% | ? | 15µM*
O=C(OCc1nnc(-c2ccccc2)o1)c1ccccc1 | -6% | 9% | 1% | 1% | 15% | 15µM*
Cn1ccsc1=NC(=O)c1ccc(OC(F)(F)F)cc1 | . | . | ? | ? | 4.5µM* | 9.5µM*
CCc1c(C)sc2c1CCN(C(=O)Nc1ccc(F)c(Cl)c1)C2c1ccc(F)cc1 (configuration not stated) | . | . | . | . | . | 1%
Cc1ccc(C)c(Cn2c3ccccc3c3cnn(CC(=O)NC4CCCCCC4)c(=O)c32)c1 | . | 8% | . | . | . | -1%
CCCCC/C=C\C/C=C\C/C=C\CCCCC(=O)NCCCC(=O)O | -2% | 11% | . | . | . | .
CC(C)Oc1ccc(CNC(=O)Cn2ncn3nc(-c4cccs4)cc3c2=O)cc1 | . | . | . | . | . | -14%
COC(=O)c1ccc(-c2noc(CN3C[C@H]4CC[C@H]3C4)n2)cc1 | . | . | ? | ? | ? | 21µM*
CCOc1ccc(/C=C/C2=NNC(=O)CC2)cc1 | -28% | 11µM* | ? | 18µM* | ? | 15µM*
Cc1ccc(S(=O)(=O)Nc2cccc(-c3ccc(N4CCCCC4)nn3)c2)s1 | . | . | . | . | . | 1.1µM*
Cc1[nH]n(C(N)=S)c(=O)c1N=Nc1ccc([N+](=O)[O-])cc1Cl | . | . | ? | 1% | 30% | 9.5µM*
CCN(CC)S(=O)(=O)c1cccc(N=NC2=C(O)CCCC2=O)c1 | -3% | -15% | 7% | 1% | 7% | -3%
O=C1CCCN1CCCNc1ncnc2c1cnn2-c1ccc(Cl)cc1 | 2% | -35% | ? | 18µM* | ? | 17µM*
CCOc1ccc(-c2nc(SCC(=O)NC3CCCC3)c(-c3ccccc3)[nH]2)cc1OC | . | -85% | . | . | . | 24µM*
CCOc1ccccc1NC(=O)Nc1nnc(N2CCCC(C)C2)s1 (configuration not stated) | . | . | . | . | . | -13%
Cc1ccc2nc(C)c(C(=O)N/N=C/c3ccccc3[N+](=O)[O-])cc2c1 | 1% | 5% | 5% | 8% | 11% | 6.7µM*
COc1ccc(NC(=O)CSc2nnc(NC(=O)c3ccco3)s2)cc1 | -4% | ? | 14% | 17% | 16% | 15µM*
Cc1ccc(C(=O)Cn2nnc(-c3ccccc3)n2)cc1 | . | . | 2% | -1% | 20% | 19µM*
CCOc1ccccc1/C=C(\C#N)C(N)=O | -1%[7.66 µM] | -7%[9.22 µM] | . | . | . | .
COc1ccc(C2OC3=C(Nc4cc(C)c(C)cc4N3)C2=O)cc1 (configuration not stated) | . | . | 3.5µM* | ? | 2.8µM* | ?
COC(=O)c1c(NC(=O)c2cnccn2)sc2c1CCC2 | -6% | ? | 1% | 4% | 2% | 4%
